PubChem BioAssay (Tox21)
Records with an inconclusive call do not appear. Entries that show only a call come without a potency. The source made the active and inactive calls. Calls follow the shape of the dose curve; as a rule, active = well fitted activation curve with a large enough effect in the repeat runs; inconclusive = weak or mixed curves; inactive = flat fitted curve, though single readings scatter.

Test: A CellTox Green Cytotoxicity Assay to monitor cytotoxicity in HEK293 cells - 24 hour (AID 1224875); also: nearly all actives have a fitted effect of over 45% in size
Settings: CellTox Green fluorescence; series mostly up to 76.8 µM
Text: National Center for Advancing Translational Sciences [NCATS]
NIH Chemical Genomics Center [NCGC]
U.S. Environmental Protection Agency [EPA]
National Institutes of Environmental Health Sciences [NIEHS]
National Toxicology Program [NTP]
Cell-based models are critical for drug discovery. Determining the natural cytotoxic effects resulting from test compounds is an essential research activity. A CellTox Green Cytotoxicity Assay to monitor cytotoxicity in real time of continues cell culture during 40 hours of the compound treatment was used to screen Tox21 10K library compounds in Hek293 cells. CellTox Green Cytotoxicity Assay is a nonlytic, homogeneous, biofluorescent method to measure cytotoxicity in cell culture after experimental manipulation. The assay system uses a proprietary asymmetric cyanine dye that is excluded from viable cells but preferentially stains the dead cell's DNA. […] Viable cells produce no appreciable increases in fluorescence. Therefore, the fluorescence signal produced by the binding interaction with dead cell DNA is proportional to cytotoxicity.
The mixture of Hek293 cell suspension and reagents were dispensed at 600cells/6 ul/well in 1536-well tissue culture treated black solid bottom plates using a Multidrop dispenser. After the assay plates were incubated at a 37 C/5% CO2 incubator for 5 hours, 23 nL of compounds dissolved in DMSO, positive and negative controls was transferred to the assay plate by a pintool work station. The plates were incubated at 37 C for 40 hours. The fluorescence intensity were measured at 0h, 8h, 16h, 24h, 32h and 40h time points using ViewLux plate reader during compound treatment.
Potency is read from the fitted curve at half-maximal effect.

Row | SMILES | Potency | activity change
1 | Oc1ccccc1F | inactive | 
2 | NC/C=C/C(=O)O | inactive | 
3 | CCCCCCOc1ccc(N)cc1 | 49 µM (active) | 
4 | Cc1cc2nc(N)sc2cc1C | inactive | 
5 | NC(Cc1ccc(F)cc1)C(=O)O (stereo not given) |  | 11.7% [at 6.97 µM, hits give high values] (inactive)
6 | CC(C)c1ccccc1 | inactive | 
7 | O=Cc1ccc(F)c(Br)c1 | inactive | 
8 | CCOC(=O)c1cc(=O)c2c(OCC(COc3cccc4oc(C(=O)OCC)cc(=O)c34)OC(=O)[C@@H](N)CCCCN)cccc2o1 | inactive | 
9 | CC(C)Nc1nc(N)nc(Cl)n1 | inactive | 
10 | C[C@]12C(=O)OC(=O)[C@H]1[C@H]1C=C[C@@H]2C1 | inactive | 
11 | CC1=C(CC(=O)O)c2cc(F)ccc2/C1=C\c1ccc(S(C)(=O)=O)cc1 | inactive | 
12 | CCOc1ccc2nc(N)sc2c1 | inactive | 
13 | N#CSCC(=O)O | inactive | 
14 | O=S(=O)(O)C(F)(F)F | inactive | 
15 | OCc1c2ccccc2cc2ccccc12 | inactive | 
16 | CCCCC1CCC(=O)O1 (stereo not given) | inactive | 
17 | CC(=O)N[C@@H](CC(C)C)C(=O)O | inactive | 
18 | OCCN(CCO)CCN(CCO)CCO | inactive | 
19 | NS(=O)(=O)c1cc(-c2nn[nH]n2)c(NCc2cccs2)cc1Cl | inactive | 
20 | Cc1ccsc1C(=CCCN1CCC[C@@H](C(=O)O)C1)c1sccc1C | inactive | 

Row | SMILES | Potency | activity change
21 | CCc1nnc(NS(=O)(=O)c2ccc(N)cc2)s1 | inactive | 
22 | Cc1nnc(SCC2=C(C(=O)O)N3C(=O)[C@@H](NC(=O)Cn4cnnn4)[C@H]3SC2)s1 | inactive | 
23 | O=C(O)C(=O)Cc1c[nH]c2ccccc12 | inactive | 
24 | O=C1CCCc2ccccc21 | inactive | 
25 | COC(=O)C(C)O (stereo not given) | inactive | 
26 | CCCCCCCCCCCCOCCOS(=O)(=O)O | 24.5 µM (active) | 
27 | c1ccc(CN(CC2=NCCN2)c2ccccc2)cc1 | inactive | 
28 | CC(C)C[C@H](NC(=O)OCC1c2ccccc2-c2ccccc21)C(=O)O | inactive | 
29 | Oc1ccccc1C=NCc1ccccc1 | inactive | 
30 | CCN[C@H]1CN(CCCOC)S(=O)(=O)c2sc(S(N)(=O)=O)cc21 | inactive | 
31 | COC(=O)N[C@H](C(=O)N[C@@H](Cc1ccccc1)[C@@H](O)CN(Cc1ccc(-c2ccccn2)cc1)NC(=O)[C@@H](NC(=O)OC)C(C)(C)C)C(C)(C)C | inactive | 
32 | C/C(=N\O)[C@@H](C)NCC(C)(C)CN[C@H](C)/C(C)=N/O | inactive | 
33 | CC1(O)CSC(C)(O)CS1 (stereo not given) | inactive | 
34 | CCOC(=O)c1ccccc1O | inactive | 
35 | CCOC(=O)C(Br)c1ccccc1 (stereo not given) | inactive | 
36 | CC(C)CCCCCCc1ccc(OCCOCCO)cc1 | inactive | 
37 | O=C1CCCCC1C1CCCCC1 (stereo not given) | inactive | 
38 | COc1ccccc1OCC(O)COC(N)=O (stereo not given) | inactive | 
39 | O=C(O)c1ccccc1Nc1cc(Cl)ccc1C(=O)O |  | -4.95% [at 15.8 µM, hits give high values] (inactive)
40 | NCCC(O)(P(=O)(O)O)P(=O)(O)O | inactive | 
